This passage reports inhibition results from ChEMBL document CHEMBL1961873, “Compounds: GSK PKIS; Assays: Nanosyn kinase panel” (2012).

For assay [1], the target named is T1, 3-phosphoinositide-dependent protein kinase 1 (Homo sapiens) (UniProt O15530).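 Note: values are mean inhibition of PDK1.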
T1 sequence (whole entry): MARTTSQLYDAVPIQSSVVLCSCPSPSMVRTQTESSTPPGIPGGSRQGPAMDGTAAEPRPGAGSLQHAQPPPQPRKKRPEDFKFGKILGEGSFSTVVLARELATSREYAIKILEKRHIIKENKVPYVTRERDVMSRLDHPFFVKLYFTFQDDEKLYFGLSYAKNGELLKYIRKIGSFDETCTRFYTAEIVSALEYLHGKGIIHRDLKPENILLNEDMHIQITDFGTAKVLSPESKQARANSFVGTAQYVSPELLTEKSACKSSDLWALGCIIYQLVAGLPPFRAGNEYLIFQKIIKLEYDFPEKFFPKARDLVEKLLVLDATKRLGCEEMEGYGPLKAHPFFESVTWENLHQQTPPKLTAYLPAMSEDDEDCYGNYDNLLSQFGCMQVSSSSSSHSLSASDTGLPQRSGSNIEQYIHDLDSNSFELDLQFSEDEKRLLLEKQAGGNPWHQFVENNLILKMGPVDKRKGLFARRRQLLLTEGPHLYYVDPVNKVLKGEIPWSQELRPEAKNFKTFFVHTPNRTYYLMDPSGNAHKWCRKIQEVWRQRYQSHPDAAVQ
The note with it: at 0.1 µM.

In assay [2] the target is cAMP-dependent protein kinase catalytic subunit alpha (Homo sapiens) (UniProt P17612). The note with it: at 0.1 µM.
For assay [3] the target is unchanged. The note with it: at 1 µM.
For assay [4], the target named is Protein kinase C alpha type (Homo sapiens) (UniProt P17252). The note with it: at 0.1 µM.
Assay [5] shares this target. To be noted: at 1 µM.
The target in assay [6] is Protein kinase C beta type (Homo sapiens) (UniProt P05771). The note with it: at 0.1 µM.
Assay [7] has the same target. To be noted: at 1 µM.
Assay [8] deals with Protein kinase C eta type (Homo sapiens) (UniProt P24723). To be noted: at 0.1 µM.
The target is the same in assay [9]. The note with it: at 1 µM.
Assay [10] deals with Protein kinase C gamma type (Homo sapiens) (UniProt P05129). To be noted: at 0.1 µM.
Assay [11] shares this target. To be noted: at 1 µM.
Assay [12] has as its target T2, Protein kinase C iota type (Homo sapiens) (UniProt P41743).
T2 sequence (whole entry): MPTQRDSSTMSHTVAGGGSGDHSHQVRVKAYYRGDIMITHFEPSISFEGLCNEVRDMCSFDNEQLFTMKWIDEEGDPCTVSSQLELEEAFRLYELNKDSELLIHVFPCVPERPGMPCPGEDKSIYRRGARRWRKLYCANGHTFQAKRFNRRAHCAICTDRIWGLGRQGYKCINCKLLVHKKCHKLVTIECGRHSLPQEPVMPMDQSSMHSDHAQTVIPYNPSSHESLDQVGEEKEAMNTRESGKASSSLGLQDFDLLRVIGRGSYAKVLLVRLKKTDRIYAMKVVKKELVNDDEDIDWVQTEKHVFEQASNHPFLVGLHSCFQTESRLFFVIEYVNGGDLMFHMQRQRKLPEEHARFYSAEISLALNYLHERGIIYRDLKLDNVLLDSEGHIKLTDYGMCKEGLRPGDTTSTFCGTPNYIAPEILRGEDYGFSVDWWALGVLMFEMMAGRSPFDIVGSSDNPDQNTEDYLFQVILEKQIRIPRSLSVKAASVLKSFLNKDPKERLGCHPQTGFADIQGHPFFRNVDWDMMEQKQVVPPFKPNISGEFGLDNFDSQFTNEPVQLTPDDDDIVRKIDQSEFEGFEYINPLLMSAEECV
The note with it: at 0.1 µM.

Assay [13] addresses T2, Protein kinase C iota type (Homo sapiens). To be noted: at 1 µM.
For assay [14], the target named is Protein kinase C theta type (Homo sapiens) (UniProt Q04759). The note with it: at 0.1 µM.
The target is the same in assay [15]. To be noted: at 1 µM.
The target in assay [16] is Protein kinase C beta type (Homo sapiens) (UniProt P05771). To be noted: at 0.1 µM. This is another data set of the same source.
For assay [17] the target is unchanged. The note with it: at 1 µM. The source holds these as a separate data set.
In assay [18] the target is T3, Serine/threonine-protein kinase D1 (Homo sapiens) (UniProt Q15139).
T3 sequence (whole entry): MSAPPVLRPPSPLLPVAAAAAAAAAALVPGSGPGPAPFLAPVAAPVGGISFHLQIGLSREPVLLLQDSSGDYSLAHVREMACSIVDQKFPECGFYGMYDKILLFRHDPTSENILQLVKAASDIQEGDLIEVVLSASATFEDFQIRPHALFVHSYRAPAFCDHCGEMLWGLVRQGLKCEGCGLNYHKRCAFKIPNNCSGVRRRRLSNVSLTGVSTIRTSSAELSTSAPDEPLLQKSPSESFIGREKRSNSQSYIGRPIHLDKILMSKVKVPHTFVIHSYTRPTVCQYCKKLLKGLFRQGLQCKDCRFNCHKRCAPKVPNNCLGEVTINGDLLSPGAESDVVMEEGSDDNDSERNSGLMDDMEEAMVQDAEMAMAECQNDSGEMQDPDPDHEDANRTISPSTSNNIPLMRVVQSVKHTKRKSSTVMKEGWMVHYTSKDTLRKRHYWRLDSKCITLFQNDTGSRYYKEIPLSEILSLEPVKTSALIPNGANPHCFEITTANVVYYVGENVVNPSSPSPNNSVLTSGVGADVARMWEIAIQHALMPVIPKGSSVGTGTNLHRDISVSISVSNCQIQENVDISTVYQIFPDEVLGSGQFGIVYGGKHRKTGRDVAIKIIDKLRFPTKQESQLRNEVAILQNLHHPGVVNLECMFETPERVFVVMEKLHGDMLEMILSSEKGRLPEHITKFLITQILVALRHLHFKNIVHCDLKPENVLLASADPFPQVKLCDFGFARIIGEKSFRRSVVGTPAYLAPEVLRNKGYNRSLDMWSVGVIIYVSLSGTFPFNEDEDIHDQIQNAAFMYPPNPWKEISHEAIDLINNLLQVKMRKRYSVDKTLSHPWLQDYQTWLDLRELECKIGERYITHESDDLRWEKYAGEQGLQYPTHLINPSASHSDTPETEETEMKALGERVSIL
The note with it: at 0.1 µM.

Assay [19] has as its target T3, Serine/threonine-protein kinase D1 (Homo sapiens). The note with it: at 1 µM.
Assay [20] concerns the target T4, Serine/threonine-protein kinase D2 (Homo sapiens) (UniProt Q9BZL6).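 Note: reported percent inhibition values are means, part of the GSK PKIS kinase panel screen.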
T4 sequence (whole entry): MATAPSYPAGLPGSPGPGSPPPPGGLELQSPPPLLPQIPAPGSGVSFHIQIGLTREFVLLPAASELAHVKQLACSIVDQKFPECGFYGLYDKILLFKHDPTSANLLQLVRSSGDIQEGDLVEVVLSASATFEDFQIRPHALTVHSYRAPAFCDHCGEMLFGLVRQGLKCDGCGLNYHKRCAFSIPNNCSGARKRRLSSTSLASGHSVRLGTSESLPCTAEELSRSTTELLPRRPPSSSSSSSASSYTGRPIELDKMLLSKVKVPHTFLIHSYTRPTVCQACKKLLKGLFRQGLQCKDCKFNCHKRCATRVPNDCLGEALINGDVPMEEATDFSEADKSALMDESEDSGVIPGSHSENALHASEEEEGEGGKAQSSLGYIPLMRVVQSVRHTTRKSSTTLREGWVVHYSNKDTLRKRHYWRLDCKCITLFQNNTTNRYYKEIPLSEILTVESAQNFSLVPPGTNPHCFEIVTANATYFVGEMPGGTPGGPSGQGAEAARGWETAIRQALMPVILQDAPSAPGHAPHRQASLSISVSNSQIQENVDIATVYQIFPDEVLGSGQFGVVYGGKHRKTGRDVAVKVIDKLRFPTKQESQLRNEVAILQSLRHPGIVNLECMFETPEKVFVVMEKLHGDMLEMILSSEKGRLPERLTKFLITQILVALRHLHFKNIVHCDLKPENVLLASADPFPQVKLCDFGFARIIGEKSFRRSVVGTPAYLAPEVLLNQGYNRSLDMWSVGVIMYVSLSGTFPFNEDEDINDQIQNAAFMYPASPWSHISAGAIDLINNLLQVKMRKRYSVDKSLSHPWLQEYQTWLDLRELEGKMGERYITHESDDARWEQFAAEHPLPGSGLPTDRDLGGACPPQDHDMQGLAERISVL
To be noted: at 0.1 µM.

Protein kinase C beta type (Homo sapiens), sequence (P05771 2-671 limits assumed): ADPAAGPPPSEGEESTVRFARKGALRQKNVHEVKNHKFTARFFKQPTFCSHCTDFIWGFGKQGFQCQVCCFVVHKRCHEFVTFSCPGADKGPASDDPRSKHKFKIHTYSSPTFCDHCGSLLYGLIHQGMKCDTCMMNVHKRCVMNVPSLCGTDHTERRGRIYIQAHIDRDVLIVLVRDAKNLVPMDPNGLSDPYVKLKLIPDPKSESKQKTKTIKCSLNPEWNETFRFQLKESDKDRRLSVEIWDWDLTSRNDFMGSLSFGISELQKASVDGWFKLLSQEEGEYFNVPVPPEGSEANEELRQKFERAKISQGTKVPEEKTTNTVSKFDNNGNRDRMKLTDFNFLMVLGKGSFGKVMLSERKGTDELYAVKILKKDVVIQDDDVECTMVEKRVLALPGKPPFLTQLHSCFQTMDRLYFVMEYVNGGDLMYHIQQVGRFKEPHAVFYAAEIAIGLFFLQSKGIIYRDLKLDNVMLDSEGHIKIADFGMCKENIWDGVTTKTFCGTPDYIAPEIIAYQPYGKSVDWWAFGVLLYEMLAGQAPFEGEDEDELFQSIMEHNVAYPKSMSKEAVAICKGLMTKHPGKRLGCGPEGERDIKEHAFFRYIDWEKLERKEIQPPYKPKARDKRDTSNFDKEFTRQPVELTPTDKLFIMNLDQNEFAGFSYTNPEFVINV
Protein kinase C theta type (Homo sapiens), sequence (Q04759 whole entry, looked up): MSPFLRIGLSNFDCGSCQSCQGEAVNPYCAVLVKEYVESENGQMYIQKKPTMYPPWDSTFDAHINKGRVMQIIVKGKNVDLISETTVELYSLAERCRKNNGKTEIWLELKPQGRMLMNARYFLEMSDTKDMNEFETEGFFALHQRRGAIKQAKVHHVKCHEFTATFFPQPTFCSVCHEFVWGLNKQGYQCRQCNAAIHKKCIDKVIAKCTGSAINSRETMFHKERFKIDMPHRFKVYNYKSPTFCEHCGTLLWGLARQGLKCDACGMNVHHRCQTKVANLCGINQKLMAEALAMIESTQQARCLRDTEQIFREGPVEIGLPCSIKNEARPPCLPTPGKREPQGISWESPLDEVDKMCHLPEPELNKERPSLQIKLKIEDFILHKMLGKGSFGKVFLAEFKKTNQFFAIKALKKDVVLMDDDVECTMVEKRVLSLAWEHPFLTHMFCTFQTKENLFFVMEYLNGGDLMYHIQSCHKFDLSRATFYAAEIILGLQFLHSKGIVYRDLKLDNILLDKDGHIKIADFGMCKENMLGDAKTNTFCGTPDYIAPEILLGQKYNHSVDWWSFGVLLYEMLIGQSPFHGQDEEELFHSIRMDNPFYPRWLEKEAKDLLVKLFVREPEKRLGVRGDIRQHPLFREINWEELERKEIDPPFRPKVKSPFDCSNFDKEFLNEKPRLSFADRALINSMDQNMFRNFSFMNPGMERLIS
Protein kinase C eta type (Homo sapiens), sequence (P24723 whole entry): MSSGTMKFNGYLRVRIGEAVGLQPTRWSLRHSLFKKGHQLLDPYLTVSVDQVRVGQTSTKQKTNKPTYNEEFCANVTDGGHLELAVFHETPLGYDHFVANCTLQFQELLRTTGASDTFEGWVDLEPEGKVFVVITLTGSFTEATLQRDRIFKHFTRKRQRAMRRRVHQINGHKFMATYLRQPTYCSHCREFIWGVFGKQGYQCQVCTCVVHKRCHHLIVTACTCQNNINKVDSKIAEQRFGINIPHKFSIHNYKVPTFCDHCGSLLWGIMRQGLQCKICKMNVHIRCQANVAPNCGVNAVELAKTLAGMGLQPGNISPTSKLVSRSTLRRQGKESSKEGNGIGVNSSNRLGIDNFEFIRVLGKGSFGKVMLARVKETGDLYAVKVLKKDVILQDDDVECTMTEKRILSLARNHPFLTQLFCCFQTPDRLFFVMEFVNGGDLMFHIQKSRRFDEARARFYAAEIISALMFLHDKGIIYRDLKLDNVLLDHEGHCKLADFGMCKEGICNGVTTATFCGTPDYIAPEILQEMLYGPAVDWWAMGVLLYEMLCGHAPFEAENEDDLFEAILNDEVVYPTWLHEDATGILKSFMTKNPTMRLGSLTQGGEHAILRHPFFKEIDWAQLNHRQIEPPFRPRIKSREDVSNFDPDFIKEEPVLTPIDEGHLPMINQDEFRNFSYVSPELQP

As for `NC(=O)c1cccc(Nc2nccc(Nc3cccc(F)c3)n2)c1`, the inhibition is -1.35% in assay [1]; 1.44% in assay [2]; 0.76% in assay [3]; 0.15% in [4]; 4.54% in assay [5]; -2.22% in assay [6]. The inhibition is -5.72% in [7]; 1.84% in [8]; 2.62% in assay [9]; 2.94% in assay [10]; 4.93% in [11]; -0.38% in assay [12]. Besides, the inhibition is -1.03% in assay [13]; 0.79% in assay [14]; 0.72% in assay [15]; 2.1% in [16]; 4.84% in [17]; 1.93% in assay [18]. Also, the inhibition in [19] was 4.25%; in assay [20], 0.71%.

On to `Cc1ccc2c(-c3ccnc(Nc4cccc(C(F)(F)F)c4)n3)c(-c3ccccc3)nn2n1`, for which the inhibition amounted to 0.65% in assay [1]; 2.43% in assay [2]; 4.26% in assay [3]; 1.57% in assay [4]; 10.6% in assay [5]; 0.54% in assay [6]. The inhibition in [7] was 3.6%; in assay [8] it was 5.12%; in [9] it was 4.11%; in [10], -1.08%; in assay [11], 5.36%; in [12], 1.34%. Further, the inhibition stood at 1.37% in [13]; 2.13% in assay [14]; 3.7% in [15]; 1.37% in assay [16]; 5% in assay [17]; 7.68% in assay [18]. The inhibition in assay [19] worked out at 39.8%; in assay [20], 12.8%.

Turning to `COc1cccc(-n2nc(C)c3c(N/N=C(\C)c4ccncc4)ncnc32)c1`, the inhibition is 2.62% in [1]; 0.69% in assay [2]; -0.34% in assay [3]; -0.84% in assay [4]; -1.11% in [5]; 0.03% in assay [6]. The inhibition in assay [7] is -2.45%; in assay [8] it was -0.66%; in [9], -5.32%; in assay [10] it was 1.51%; in [11] it was -0.03%; in [12], -1.18%. In addition, the inhibition in [13] was -0.8%; in assay [14], -0.03%; in assay [15], -0.11%; in [16] it was 0.75%; in assay [17], 0.46%; in assay [18] it was 0.01%. Further, the figures for the inhibition in assay [19] and in [20] were 0.3% and 0.82%, respectively.

`CCOc1nccc2c1nc(-c1nonc1N)n2CC`: the inhibition was 1.85% in assay [1]; 3.12% in assay [2]; 9.17% in [3]; -0.03% in [4]; 1.03% in assay [5]; 11.6% in [6]. In addition, the inhibition in assay [7] was 39.7%; in [8], 7.44%; in assay [9], 24.1%; in [10], 3.01%; in [11], 0.08%; in assay [12], 3.07%. Also, the inhibition in assay [13] turned out to be 0.84%; in [14] it was 2.98%; in assay [15], 6.45%; in assay [16], 3.06%; in [17], 5.23%; in [18] it was 3.37%. For the same compound, the inhibition was 1.82% in [19] and 1.9% in assay [20].

Turning to `Cc1ccc(Nc2ccnc(Nc3cccc(C(N)=O)c3)n2)cc1O`, the inhibition in assay [1] is 2.89%; in assay [2], -1.93%; in assay [3] it was -0.05%; in assay [4], -1.9%; in assay [5], 8.24%; in assay [6], 0.32%. The inhibition worked out at 4.35% in assay [7]; 6.2% in assay [8]; 4.32% in assay [9]; 4.85% in assay [10]; 16.4% in assay [11]; 1.56% in assay [12]. Further, the inhibition in assay [13] is -0.31%; in [14], 0.93%; in assay [15], 2.94%; in assay [16], 1.81%; in [17] it was 8.28%; in [18], -0.94%. Further, the inhibition in assay [19] was 12.1%; in [20] it was -0.15%.

On to `Cc1ccc2c(c1)/C(=N/Nc1ccc(S(N)(=O)=O)cc1)C(=O)N2`, for which the inhibition in assay [1] is 0.19%; in assay [2] it was 0.27%; in assay [3], 1.28%; in assay [4], 0.13%; in assay [5], -0.36%; in assay [6], -0.92%. The inhibition in assay [7] is 0.39%; in assay [8], -0.77%; in [9], -1.47%; in [10], -1.71%; in assay [11], -1.54%; in assay [12], -1.59%. The inhibition was 0.19% in assay [13]; -0.6% in assay [14]; -1.65% in assay [15]; 0.19% in [16]; 0.09% in [17]; 0.96% in assay [18]. Also, the inhibition is 1.76% in assay [19] and 1.62% in assay [20].

Consider `NS(=O)(=O)c1ccc(NC=C2C(=O)Nc3ccc4ncsc4c32)cc1`, for which the inhibition in [1] was found to be 30.1%; in assay [2], 2.64%; in [3] it was 11.8%; in [4] it was 1.14%; in assay [5], 8.8%; in assay [6] it was 0.12%. Also, the inhibition in assay [7] came out at 2.75%; in assay [8] it was 6.21%; in assay [9] it was 4.18%; in assay [10], 3.84%; in [11], 9.7%; in assay [12] it was 2.56%. Also, the inhibition in [13] was 5.28%; in assay [14], 3.44%; in assay [15] it was 11.8%; in assay [16] it was 2.28%; in [17], 6.13%; in assay [18], 28.5%. Also, the inhibition in assay [19] worked out at 78.4%; in [20] it was 21.3%.

In general, inhibition refers to the drop in the measured response relative to a control, in per cent.
